Laboratory results as given in the supplement of paper PMC6555819.

These sequences were tested on VDR:RXRa (NR concentration 270 nM, RXRa partner concentration 90 nM) (assay: PBM binding z-score (relative to random genomic background probes); higher = stronger binding; sequences stand for … in GC…GCGATTGACAGCGTAGAATGAAGG).
Experimental: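 Protein-binding microarray (Agilent 4x180K custom design, double-stranded 60-nt probes: 5' GC cap, 34-nt variable region, 24-nt constant primer region; full probe sequence given). Purified or IVT nuclear receptor:RXRα heterodimers (3:1 NR:RXRα, mostly 270:90 nM) or homodimers were incubated for 1 h in PBS with 2% milk and no ligand, then detected with Alexa488 antibodies. Fluorescence from o1-orientation probes (~5 replicates averaged) was converted to z-scores against 500 random hg19 background probes. Variable regions are seed direct-repeat (DR0–DR5) sites, all their single-nucleotide variants and half-site ablations.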

Sequence | PBM binding z-score
CGGACTGGGGCAGAAAGGTTACCATACCATCCGG | 1.33
GCTGCTAGGTCAACTGATGGTCAGCTACAGCTCG | 1.51
GCTGCTAGGTCAGGTTTGTCAGCTAACGGGTACG | 0.236
AGAATGAGGTTACCAAAGATCAGGGATACGCTTG | 1.39
ATCGAAAGGTCGTGAGCTGAGTATACAGAAAGGC | 2.95
ACTAGCAGGCCAAGGGTCACGCAAGATTAGTCCG | 3.76
AGAACGAGGGCACGCTGAGTGGATAGCAGAGTAG | 0.617
AGAATGTGGTTATTAAGATCAGGGAATTGCGGTC | 0.251
GCGACTGGGGCAAAGCAGGTTACCTTAAGGTTGG | 0.0193
TCGAGTAGGTTAGTCGGGGGATTCAGCCAACATA | 0.946
CTCGAAAGGTCGGTTGAGGTGAGTATTCGGATAA | 2.16
CCTACTGGGCCACGAAAGGTCATTGAATCAGTGA | 4.14
CGTCAAAGTTCAACTATGGTAACGTAAAGCACGC | 4.35
TCTAGCAGGCCAGAGGGTCACTAAAGAGGTACGG | 1.24
TCGAGTTGGTCAAAGGTCACACACTCGAAATGCG | 5.56
TCTGCGAGGTCAACGATGGTCAGCTAATCTGCTA | 5.38
GCTTGTGGATCAAGGTTAAGAAAGACTAAGCTAA | 0.111
TTACCAAGGTGAAAGGCCGTTGATGCACGCCTTG | 0.0595
CAGCCTAGGTCAGGGCCAGTATGGGAGGAACGTT | -0.0336
CCGACTGGAGCAAGGTTACCATAACGCACAGCCA | 0.139

Sequence | PBM binding z-score
TTACCATGGTGAGCTGAGGTCGTTGATCCAACTC | 1.57
TCATATATGTAATACAGGTGAAAGTCGGCATCTA | 0.899
ATCTCTAGGTACCCAAGTTCAGTGAATGCCGAAC | 2.1
CGTCCAAGGTCAAGGTCAGTGCAAGAGACTCGAA | 5.5
AGTCAAGGTTCACTAGGTAACGTAAGATTCAGCT | 3.27
TCATATAGGTAGATGCTAGGTGAAAGTCCGATCT | 0.638
ACTAGTAGGCCAAGTTTGGGTCACTCAAACAAAG | 0.967
GCGACTGGGGAATCAGCAGGTTACCATAACTTAA | -0.497
GGACCAAGGTGAATAGGTCGTTGATGAGTAGGCG | 0.886
ATCGAGAGGTCGAAGGTGAGTATACCCACCCGAA | 2.42
ATACCATGGTGATCGTGAGGTCGTTGATACTAAC | 2.03
TCATATAGGTAAACCGGTGAAAGTCCGTAAGTTA | 0.87
CCTAGCAGGCCAGGGTAACTCAAGCATTTCGCTT | -0.743
TCTATTAGTAGAAGGGCAACCGACGAGTCCGTTT | 0.796
CGAACTAGGTCAAGGACAGTGAGTCTCCGCACGC | 1.16
CATACAGGGTCAGCTAGGCCAGCGTAGGGACGGC | 3.62
TTACCAAGGTGAAAGGTCGTTGTTGCACGCCTTG | 3.24
CTCGAAAGATCGTGCTCAGGTGAGTATACCAAAC | -0.291
AGAATGACGTTACCAAAGATCAGGGAAACGCTTG | -0.434
CCTAGTTGGTGAAGGTCACACACGCTATAGGTAC | 3.4
